# ERK EGF block: inhibitors of EGF-stimulated ERK signaling pathway; Potency, µM (series often up to 11.5 µM), for inactives: top-dose activity change, negative = inhibition, usual class: inhibitors; AID 1454; HEK293-V1b, EGF-stimulated phospho-ERK AlphaScreen; 130,000 tested, 0.41% active;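 note: potency is the fitted concentration of half-maximal effect; plate controls were stimulated vehicle wells for no effect and unstimulated vehicle basal for full effect; nearly all actives have a fitted effect of over 55% in size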
#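 HEK293 cells stably expressing V1b receptor, serum-reduced (1% FBS) overnight, pretreated 30 min with compound, then stimulated 5 min with 25 nM EGF; phospho-ERK detected by AlphaScreen SureFire. AC50 from Hill fits, normalized to DMSO and EGF.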
# GLA inh pH 4.5: inhibitors of human alpha-galactosidase A at pH 4.5 | P06280 | activity change, negative = inhibition, % at 105 µM | purified enzyme, 4-MU-alpha-Gal fluorescence, pH 4.5 | 230,000 tested, under 10 active | AID 1467;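 note: 0% = full activity with enzyme and -100% = basal without enzyme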
# Target sequence (P06280 whole entry, looked up): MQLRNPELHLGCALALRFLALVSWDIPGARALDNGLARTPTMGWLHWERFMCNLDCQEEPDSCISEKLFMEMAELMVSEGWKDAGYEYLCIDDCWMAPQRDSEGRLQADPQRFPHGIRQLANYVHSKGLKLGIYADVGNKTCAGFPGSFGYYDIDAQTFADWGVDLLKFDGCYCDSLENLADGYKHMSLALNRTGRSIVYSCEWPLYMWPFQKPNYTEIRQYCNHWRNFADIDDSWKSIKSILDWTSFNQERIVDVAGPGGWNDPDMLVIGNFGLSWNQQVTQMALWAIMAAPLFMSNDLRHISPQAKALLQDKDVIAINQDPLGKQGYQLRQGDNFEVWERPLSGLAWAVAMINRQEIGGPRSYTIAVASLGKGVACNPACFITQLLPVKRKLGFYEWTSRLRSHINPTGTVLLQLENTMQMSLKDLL
# HTT cytoprotect: Huntington cell model cytoprotection by ATP luminescence. PC12 HTT-Q103 induced, cytoprotection, ATP luminescence, 40 h. Potency, µM (top dose mostly 56.4 µM), for the others: cytoprotection (ATP increase), most hits filed as activators. 230,000 tested, 0.14% active; note: potency is the fitted concentration of half-maximal effect; % of control where 0% means no effect; nearly all actives have a fitted effect of over 45% in size
#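 Compounds were screened for protection of PC12 cells against cell death after tebufenozide induction (100 nM final) of mutant Huntingtin exon 1 (Q103) fused to GFP.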
# aGal spleen mod: alpha-galactosidase A (human) modulation; P06280; human spleen homogenate, 4MU-alpha-Gal fluorescence, 40 min; Potency, µM (series often up to 80 µM), for inactives: at the top dose activity change, negative = inhibition, actives largely listed as inhibitors; 240,000 tested, 0.008% active; AID 2107;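 note: potency is the fitted concentration of half-maximal effect; 0% = enzyme with vehicle and -100% = no enzyme basal signal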
#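 Inhibition or activation of alpha-galactosidase in human spleen homogenate is scored by 4-MU fluorescence after 40 min at 37C, pH 5.0, with 1 mM substrate. AC50s come from concentration-response fitted to the Hill equation.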
# HTT aggregate: inhibitors of mutant huntingtin aggregate formation in PC12 cells; PC12 HttQ103-GFP aggregates, Acumen cytometry, 40 h; Potency, µM (highest dose often 46.1 µM), inactives show at the top dose activity change, negative = inhibition, usual class: inhibitors; 220,000 tested, 1.1% active; note: potency is the fitted concentration of half-maximal effect; % is set by controls: 0 for no effect and ±100 for the full control effect; nearly all actives have a fitted effect of over 60% in size
#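 Read-out: GFP aggregate count by laser scanning cytometer (488 nm excitation, 500-530 nm emission, 1–25 µm objects >6 SD above background). Cells: PC12, inducible HTTex1-Q103-GFP, 100 nM tebufenozide; compounds titrated.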
# Active calls of the source: *; ? = inconclusive; . = not tested or not shown; [ ] = remark or other dose. This is a sample that favours compounds with a hit; in the whole collection about 1.2% have one here. Calls come from the whole dose curve; as a rule, active = well fitted curve in the direction sought with a large enough effect; inconclusive = small, poorly fitted or top-dose-only effect, or another doubt; inactive = no such curve, though single readings can be large; an effect the other way counts as inactive or inconclusive.
SMILES,ERK EGF block,GLA inh pH 4.5,HTT cytoprotect,aGal spleen mod,HTT aggregate
CO[C@H]1/C=C/O[C@@]2(C)Oc3c(C)c(O)c4c(O)c(c(/C=N\N5CCN(C6CCCC6)CC5)c(O)c4c3C2=O)NC(=O)/C(C)=C\C=C\[C@H](C)[C@H](O)[C@@H](C)[C@@H](O)[C@@H](C)[C@H](OC(C)=O)[C@@H]1C,.,.,-65%,.,-32%
C(=N\Nc1nc2ccccc2[nH]1)/c1ccccn1,-5%,-8,-199%,-2%,7.1µM*
CN(C(=O)c1cccs1)c1ccc(OCC(=O)Nc2ccc(C(=O)O)cc2)cc1,8%[57.5 µM],-5,0.89µM*,0%,?
Cc1ccccc1OCc1nc2ccccc2c(=O)n1/N=C/c1ccco1,-1%,-3,-25%[10 µM],6%,22µM*
N#Cc1ccc(NC(=O)Nc2ccc(Oc3ccc(NC(=O)Nc4ccc(C#N)cc4)cc3)cc2)cc1,32µM*,-1,-4%[10 µM],2%,-18%[9.22 µM]
CO[C@H]1C[C@@H]2CC[C@@H](C)[C@@](O)(O2)C(=O)C(=O)N2CCCC[C@H]2C(=O)O[C@H]([C@H](C)C[C@@H]2CC[C@@H](O)[C@H](OC)C2)CC(=O)[C@H](C)/C=C(\C)[C@@H](O)[C@@H](OC)C(=O)[C@H](C)C[C@H](C)/C=C/C=C/C=C/1C,.,.,-52%,.,-21%
O=C(Nc1ccc(Cl)c(S(=O)(=O)N2CCOCC2)c1)c1ccc(OCC2CCCO2)cc1 (centres undefined),14µM*,-17,-132%,2%,?
O=[N+]([O-])c1cc(Cl)c(O)c2ncccc12,-8%,-24,-165%,2%,7.9µM*
CCn1c(=O)c(C(=O)Nc2nc3ccccc3[nH]2)c(O)c2ccccc21,.,1,-35%,9%,10µM*
CCOC(=O)C1=C(N)Oc2cc(O)ccc2C1c1ccc([N+](=O)[O-])cc1 (centres undefined),18µM*,1,4%[10 µM],-7%,-3%[9.22 µM]
Cc1c(O)c2c3c(cccc3c1O)C(=O)N(c1ccccc1)C2=O,1%,1,.,-1%,20µM*
Cc1ccc(C)c(N2CCN(C(=O)c3ccc(CS(=O)(=O)c4ccccc4C)o3)CC2)c1,.,-11,-8%[10 µM],6%,28µM*
CC(C)C[C@H](NC(=O)[C@H](Cc1ccccc1)NC(=O)[C@H](Cc1ccccc1)NC(=O)[C@@H](N)CO)C(=O)N[C@@H](CCCN=C(N)N)C(=O)N[C@@H](CC(N)=O)C(=O)O,.,.,.,5%,.
C=C[C@@]1(C)CC(=O)[C@]2(O)[C@@]3(C)[C@H](O)CCC(C)(C)[C@@H]3[C@H](O)[C@H](OC(C)=O)[C@@]2(C)O1,.,.,.,5%,.
C=C1CCN(C(CC(C)C)C(=O)NCc2ccc(OC)cc2)S(=O)(=O)c2ccccc21 (centres undefined),.,.,.,7%,.
Cc1ccc(C)c(C(=O)N(Cc2nc(-c3ccc(Cl)cc3)no2)C(C)C)c1,.,-13,-1%,-9%,22µM*
CCCc1cc(-c2[nH]ncc2-c2ccc3c(c2)OCCCO3)c(O)cc1OC,.,-16,-16%,13%,?
O=C(/C=C/c1ccccc1)c1ccccc1,-4%[57.5 µM],.,.,-3%,-12%
COc1ccc(-c2csc(NC(=O)c3ccccc3NS(=O)(=O)c3ccc(C)cc3)n2)cc1,?,-2,23%[10 µM],-1%,?
Cc1ccc(N2C(=O)c3cccc4c([N+](=O)[O-])ccc(c34)C2=O)c2cccnc12,17%[57.5 µM],4,-37%[10 µM],2%,-33%[9.22 µM]
CC(C)(C)c1cc(C(=O)NCc2ccccc2)ccn1,9%[57.5 µM],.,-9%,-4%,11µM*
O=C(Nc1cccc(Br)c1)c1ccc(OC2CSC2)cc1,25µM*,-7,-21%,-14%,?
CC[C@@]1(O)CC2CN(CCc3c([nH]c4ccccc34)[C@](C(=O)OC)(c3cc4c(cc3OC)N(C)C3[C@@](O)(C(=O)OC)C(OC(C)=O)[C@]5(CC)C=CCN6CC[C@@]43C65)C2)C1 (some centres undefined),-1%,1,-303%,-19%,-39%
COC(=O)NCC(c1cccnc1)N1CCN(c2ccccc2)CC1 (centres undefined),5%,-7,15%[10 µM],5%,-18%
O=C(NNC(=S)Nc1ccc(Cl)cc1)c1ccccc1OC(F)F,4%,-5,.,-1%,13µM*
SMILES,ERK EGF block,GLA inh pH 4.5,HTT cytoprotect,aGal spleen mod,HTT aggregate
CC(C)(C)C(=O)Nc1ccc(C(=O)N/N=C/c2ccccc2OC(=O)c2ccccc2)cc1,.,-1,-102%,-1%,11µM*
Cc1ccc(/C=N/Nc2ccc3ccccc3n2)o1,?,-3,-164%,9%,13µM*
CC(=O)Nc1ccc(OC(=O)c2ccccc2OC(C)=O)cc1,.,.,8%,.,-2%
CSCC[C@H](NC(=O)[C@H](CC(C)C)NC(=O)CNC(=O)[C@H](Cc1ccccc1)NC(=O)[C@H](Cc1ccccc1)NC(=O)[C@H](CCC(N)=O)NC(=O)[C@H](CCC(N)=O)NC(=O)[C@@H]1CCCN1C(=O)[C@H](CCCCN)NC(=O)[C@@H]1CCCN1C(=O)[C@@H](N)CCCN=C(N)N)C(N)=O,.,.,.,9%,.
COc1ccc(CNC(=O)CCCNS(=O)(=O)c2cccc3nonc23)cc1,.,-1,3.5µM*,-4%,3.2µM*
COc1ccc2[nH]cc(CCNc3ncncc3-c3ccc4c(c3)OCO4)c2c1,.,.,?,-3%,.
CN1/C(=C\C(=O)C[n+]2ccc(C(=O)c3ccccc3)cc2)C(C)(C)c2ccccc21,-2%,-1,-18%[10 µM],-5%,13µM*
O=C(N/N=C/c1cc(Br)ccc1O)c1ccncc1,1%[57.5 µM],-3,-16%[10 µM],-15%,-45%[9.22 µM]
O=C(CSCc1nc2ccccc2[nH]1)N1CCN(c2ccc(F)cc2)CC1,.,-3,-21%,-4%,?
COC(=O)c1ccc2c(c1O)C(=O)c1ccccc1C2=O,.,2,-25%,-6%,-19%
CCCCC1=CC2=C(c3ccco3)C(=O)C(C)(OC(=O)c3cccs3)C(=O)C2=CO1 (centres undefined),-4%,-10,-16%,-2%,.
CCOC(=O)c1c(NC(=O)CSc2ncnc3ccccc23)sc(C(C)=O)c1C,0%,-9,2.5µM*,-6%,-22%
COc1ccc(-c2nn(-c3ccccc3)cc2/C=N/N=C(N)N)cc1OC,25µM*,-8,2%[10 µM],3%,9%
CCN(C(=O)c1ccc(C(C)(C)C)cc1)c1nnc(Cn2nnc3ccccc32)s1,.,-7,16%[10 µM],1%,6.3µM*
Nc1nc2c(ncn2[C@@H]2O[C@H](CO)[C@@H](O)[C@H]2O)c(=O)[nH]1,-6%,7,-3%[1.9 µM],-1%,.
N#Cc1ccc(NCCNCC(=O)N2N=CCC2C#N)nc1 (centres undefined),.,.,.,0%,.
CCCNC(=O)c1nnsc1S(=O)c1ccc(Cl)cc1 (centres undefined),-3%,1,-150%,5%,11µM*
COc1ccc(OC)c(NC(=S)NN2CCOCC2)c1,.,3,-7%[10 µM],6%,11µM*
